Screening results (PubChem BioAssay)
In the library only some 3.4% were active in any assay of this set; here they are far more common.
FBW7 activator = activators of human E3 ligase FBW7. Q969H0. AlphaScreen FBW7–phospho-cyclin E peptide binding, activator screen. normalized activity (activation), % at 26.1 µM. actives 0.13% (n = 650,000). AID 1259310; in the data active = normalized activity above about 1.9%;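 note: purified mutant Fbw7 with reduced substrate affinity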
TEAD-YAP inh = TEAD-YAP interaction inhibition; HEK-TIYL cells, TEAD-Gal4/YAP UAS-luciferase luminescence; inhibition, % at 9.12 µM; actives 1.4% (n = 640,000); AID 1259422; in the data active = inhibition above about 32%
MITF primary = inhibitors of human MITF | AlphaScreen MITF homodimerization, bead proximity signal | inhibition, % at 2.6 µM | actives 0.91% (n = 650,000) | AID 1259374; in the data active = inhibition above about 50%
Target sequence (O75030 whole entry, looked up): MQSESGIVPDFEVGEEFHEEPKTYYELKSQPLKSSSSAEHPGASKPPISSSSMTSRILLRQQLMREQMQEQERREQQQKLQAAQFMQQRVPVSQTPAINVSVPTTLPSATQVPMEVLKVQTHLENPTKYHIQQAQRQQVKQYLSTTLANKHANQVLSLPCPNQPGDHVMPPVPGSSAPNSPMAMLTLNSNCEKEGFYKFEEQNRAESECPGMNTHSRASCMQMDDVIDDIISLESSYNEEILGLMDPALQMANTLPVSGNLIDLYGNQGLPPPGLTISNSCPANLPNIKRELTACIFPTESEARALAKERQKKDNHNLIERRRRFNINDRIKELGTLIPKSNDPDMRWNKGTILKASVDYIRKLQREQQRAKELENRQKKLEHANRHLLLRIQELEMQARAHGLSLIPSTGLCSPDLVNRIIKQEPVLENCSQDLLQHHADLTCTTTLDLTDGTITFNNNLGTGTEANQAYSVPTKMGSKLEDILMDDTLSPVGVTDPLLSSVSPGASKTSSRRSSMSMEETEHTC
GPR151 ag = activates the human receptor GPR151. Q8TDV0. PathHunter beta-arrestin GPR151 cells, luminescence. activation, % at 11.2 µM. actives 1% (n = 650,000). AID 1508602; in the data active = activation above about 4.9%
MITF confirm = confirmation of human MITF inhibitors; shares compounds with MITF primary; AlphaScreen MITF homodimerization, biotin/His-MITF beads; inhibition, % at 2.6 µM; actives 16% (n = 4,700);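 active = inhibition above a cutoff derived from the DMSO control wells, cut at about 28% in these data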;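 note: inhibitors lower the bead chemiluminescence by keeping MITF from dimerizing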
AlphaScreen DR = AlphaScreen optical interference, dose response counter-screen | shares compounds with MITF primary | AlphaScreen optical interference counterscreen, cell-free | IC50, µM | actives 6% (n = 480); call rule not given here
AlphaScreen intf2 = counter-screen: compounds optically interfering with AlphaScreen. shares compounds with MITF primary. LysRS AlphaScreen counterscreen, signal interference, triplicate. inhibition, % at 2.6 µM. actives 7.6% (n = 4,700). AID 1259376;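 active = inhibition above a cutoff derived from the DMSO control wells, cut at about 30% in these data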
Of the large screens only hits and unclear results are named; the others gave an inactive call (follow-up assays come after a bar, where shown).

Cc1sc(NC(=O)c2ccc(Br)cc2)nc1-c1ccccc1	none
FC(F)(F)c1ccccc1CN1CCOCC1	MITF primary 76.9 | MITF confirm inactive | AlphaScreen intf2 inactive
Cc1cc(C)c(OCCOCCN2CCNCC2)c(C)c1	none
Cn1c(=O)c(=O)n(C)c2cc(S(=O)(=O)NC3CCCC3)ccc21	none
CCN1CCN(CCOc2ccccc2[N+](=O)[O-])CC1	MITF primary 75 | MITF confirm inactive | AlphaScreen intf2 inactive
Brc1ccccc1CN1CCN(Cc2ccco2)CC1	MITF primary 78 | MITF confirm inactive | AlphaScreen intf2 inactive
C/C=C/c1ccc(OCCCNC2CCCC2)c(OC)c1	MITF primary 51 | MITF confirm inactive | AlphaScreen intf2 inactive
O=S(=O)(CCOc1ccccc1)Nc1ccc2c(c1)Cc1ccccc1-2	none
Cc1c(C(=O)Nc2ccc(Oc3ccccc3)cc2)sc2ncn(CC(=O)Nc3ccc(C(C)C)cc3)c(=O)c12	none
CCC(C)NS(=O)(=O)c1ccc2c(c1)CC(C)N2C(=O)C1CC1 (stereo unspecified)	none
COc1cc(CN2CCCC(C(=O)N3CCCCCC3)C2)cc(OC)c1OC (stereo unspecified)	MITF primary 61 | MITF confirm inactive | AlphaScreen intf2 inactive
CCN(C1=C(Cl)C(=O)N(c2ccccc2)C1=O)c1ccccc1	none
O=[N+]([O-])c1ncn(-c2nc(-c3ccco3)cc(C(F)(F)F)n2)n1	none
COc1cc(CN2CCN(Cc3ccc(OC)cc3OC)CC2)cc(OC)c1	MITF primary 70 | MITF confirm inactive | AlphaScreen intf2 inactive
O=C(c1ccc2c(=O)n(Cc3ccco3)c(=S)[nH]c2c1)N1CCN(c2cccc(Cl)c2)CC1	none
COC(=O)c1ccc(OCCOCCN2CC(C)OC(C)C2)cc1 (stereo unspecified)	MITF primary 51.5 | MITF confirm inactive | AlphaScreen intf2 inactive
CCOC(=O)Cc1[nH]nc2c1C1(C(=O)N(CC)c3ccccc31)C(C#N)=C(N)O2 (stereo unspecified)	MITF primary 60 | MITF confirm 28 | AlphaScreen DR inactive | AlphaScreen intf2 inactive
COc1ccccc1NS(=O)(=O)c1cccc(S(=O)(=O)c2ccccc2)c1	none
COC(=O)c1ccc2c(=O)n(Cc3ccccn3)c(=S)[nH]c2c1	none
O=C(Nc1nnc(-c2ccccc2)o1)c1ccc([N+](=O)[O-])s1	none
COc1ccc(-c2noc(Nc3ccc(C(C)C)cc3)n2)cc1	none
COC(=O)C1=C(C)n2nnnc2NC1c1cc2ccccc2o1 (stereo unspecified)	MITF primary 77.0 | MITF confirm inactive | AlphaScreen intf2 inactive
Cc1ccccc1OCC(=O)N/N=C/c1cc(O)ccc1O	none
O=C(c1cn(-c2ccccc2)nc1C12CC3CC(CC(C3)C1)C2)N1CCOCC1	MITF primary 58.9 | MITF confirm inactive | AlphaScreen intf2 inactive
C/C=C/c1ccc(OCCN(C)C)c(OC)c1	MITF primary 73 | MITF confirm inactive | AlphaScreen intf2 inactive
COc1ccc(CN2CCN(Cc3cc(OC)c(OC)cc3OC)CC2)c(OC)c1	MITF primary 73 | MITF confirm inactive | AlphaScreen intf2 inactive
CCOC(=O)c1cnc(-n2[nH]c(C)cc2=O)[nH]c1=O	MITF primary 84 | MITF confirm 98 | AlphaScreen intf2 96
Cc1ccc(-c2cc(C(=O)Nc3ccccc3Br)c3ccccc3n2)cc1	MITF primary 56 | MITF confirm inactive | AlphaScreen intf2 inactive
COc1ccc(CCNC(=O)c2cc(-c3cccc(OC)c3)nc3ccccc23)cc1	none
O=[N+]([O-])c1cc2c(cc1CNCCCN1CCOCC1)OCO2	MITF primary 59 | MITF confirm inactive | AlphaScreen intf2 inactive
O=C(O)c1cccc(NS(=O)(=O)c2cccc(C(=O)Nc3ccccc3)c2)c1	MITF primary 51.2 | MITF confirm inactive | AlphaScreen intf2 inactive
CCC(=O)Nc1ccc(N2CCCCC2)c(Cl)c1	none
O=C(COC(=O)COc1ccc(Cl)cc1)NCc1ccco1	MITF primary 52 | MITF confirm 56 | AlphaScreen DR inactive | AlphaScreen intf2 inactive
CCCOc1ccc(C2/C(=C(/O)c3ccc(F)cc3)C(=O)C(=O)N2CCN(C)C)cc1 (stereo unspecified)	none
N#CC1=C(N)Oc2n[nH]c(-c3ccccn3)c2C1c1ccc([N+](=O)[O-])s1 (stereo unspecified)	MITF primary 107.2 | MITF confirm 117.1 | AlphaScreen intf2 100.1
CC(=O)c1cccc(-c2nc(Nc3ccc(N4CCOCC4)cc3)c3[nH]cnc3n2)c1	none
Cc1nc(NCCCn2ccnc2)c2c(-c3cccs3)csc2n1	MITF primary 64.3 | MITF confirm inactive | AlphaScreen intf2 inactive
COc1cc(OC)cc(C(=O)N2CCN(Cc3cccnc3)CC2)c1	MITF primary 65.8 | MITF confirm inactive | AlphaScreen intf2 inactive
CC1(C(=O)O)CCC(c2nc3ccccc3[nH]2)C1(C)C (stereo unspecified)	none
CCOC(=O)CN(C)Cc1cccc(Br)c1	none
COC(=O)c1c(NC(=O)CCCOc2ccc(C)cc2)sc2c1CCCC2	MITF primary 78 | MITF confirm inactive | AlphaScreen intf2 inactive
CN1CCN(CCOCCOc2ccc(Cl)c(Cl)c2)CC1	MITF primary 57 | MITF confirm inactive | AlphaScreen intf2 inactive
COc1cc(CN2CCN(Cc3ccccc3Cl)CC2)cc2c1OCO2	MITF primary 76 | MITF confirm inactive | AlphaScreen intf2 inactive
CC1(C)CC(NC(=O)C2CC(CCc3ccccc3)=NO2)CCO1 (stereo unspecified)	none
CC1CCCCC1NCc1ccc([N+](=O)[O-])cc1 (stereo unspecified)	MITF primary 75 | MITF confirm inactive | AlphaScreen intf2 inactive
COc1ccc(Cl)cc1NS(=O)(=O)c1ccc(F)cc1	none
Cc1cc(Cl)cc(C)c1OCCN1CCNCC1	MITF primary 55 | MITF confirm inactive | AlphaScreen intf2 inactive
Cc1cnc(NC(=O)CSc2nnnn2-c2ccccc2)s1	none
CC1=CC(C)(C)NC(=S)N1c1cc(Cl)cc(Cl)c1	MITF primary 58.4 | MITF confirm inactive | AlphaScreen intf2 inactive
Fc1ccc(CNc2ccnc3c(-c4cnn(Cc5ccccc5)c4)cnn23)cc1	none
CCCCNC(=O)c1ccc(CN(c2ccccc2)S(C)(=O)=O)cc1	MITF primary 92 | MITF confirm inactive | AlphaScreen intf2 inactive
Cc1c(Cl)cccc1NC(=O)C(=O)NC(C)c1ccccc1 (stereo unspecified)	none
CCS(=O)(=O)N1CCc2ccc(NS(=O)(=O)C(C)C)cc2C1	none
CC(C(=O)N1c2ccccc2CC1C)N1CCN(S(=O)(=O)c2ccccc2F)CC1 (stereo unspecified)	MITF primary 75 | MITF confirm inactive | AlphaScreen intf2 inactive
